Hits are enriched below; roughly 3.1% of the tested compounds scored in any of these assays.
TR SRC2 fluor cs: Texas Red fluorescence interference in TRb-SRC2 counter-screen | 280,000 tested, 0.29% active | TRb/SRC2 Texas Red total fluorescence interference | AID 1479 | Potency, µM (series often up to 106 µM), inactives show at the top dose fluorescence change, negative = quenching; active = well fitted curve in either direction with a large enough effect; inconclusive = small, poorly fitted or top-dose-only effect
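Flags fluorescent or light-absorbing compounds by total fluorescence, S + 2P, at 555 nm excitation and 632 nm emission. Mixture: 20 nM Texas Red SRC2 peptide, 0.6 uM human TRb LBD, 1 uM T3, 5% DMSO; compound exposure 5 h at ambient temperature.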
Tau fluor cs: counter-screen for tau fibril formation inhibitors; tau K18 P301L Alexa594 fluorescence, heparin fibrillization; 280,000 tested, 0.93% active; Potency, µM (titrated, usually from 57.7 µM), for inactives: top-dose activity change, negative = decrease; AID 1463; also: nearly all actives have a fitted effect of over 55% in size
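Human tau K18 P301L (15 uM unlabeled, 0.24 uM Alexa 594-labeled) in 100 mM sodium acetate pH 7 with 20 uM heparin, 6 hr at 37 C. ThT 30 uM added, 1 hr ambient; Alexa 594 FP and total fluorescence read at 555/632 nm.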
Tau FP inhib: inhibitors of human tau fibril formation | P10636 | K18 P301L tau heparin fibrillization, Alexa594 FP, 6 h | Potency, µM (titrated, usually from 57.7 µM), for the others: top-dose activity, negative = inhibition, most hits filed as inhibitors | 280,000 tested, 0.39% active | AID 1468; also: nearly all actives have a fitted effect of over 55% in size
Target sequence (P10636 561-689 P618L limits assumed): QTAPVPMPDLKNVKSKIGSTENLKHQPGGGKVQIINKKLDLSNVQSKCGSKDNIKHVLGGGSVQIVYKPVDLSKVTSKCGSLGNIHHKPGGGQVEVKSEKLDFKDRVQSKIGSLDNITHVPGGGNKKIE
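Quantitative HTS format: compounds meet 15 uM recombinant K18 P301L tau and Alexa 594-tau tracer in 100 mM sodium acetate pH 7; 20 uM heparin triggers fibrillization at 37 C over 6 hr; FP gives the signal.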
Tau ThT inhib: tau fibrillization inhibition (ThT binding) | P10636 | recombinant tau K18 P301L, heparin-induced fibrillization, ThT fluorescence | Potency, µM (highest dose often 57.4 µM), for inactives: at the highest dose activity, negative = inhibition, actives largely listed as inhibitors | 270,000 tested, 2.1% active | AID 1460; also: nearly all actives have a fitted effect of over 55% in size
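Fibril formation assay: tau K18 P301L at 15 uM with trace Alexa 594 label, heparin inducer 20 uM, pH 7 sodium acetate buffer, 37 C for 6 hr; endpoint ThT signal.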
TRb SRC2 PPI: TRbeta-SRC2 interaction inhibition; TRbeta-SRC2 peptide binding, fluorescence polarization; receptor liganded with 1 µM T3; Potency, µM (series often up to 106 µM), for inactives: at the highest dose activity change, negative = inhibition, hits mostly inhibitors; 280,000 tested, 0.065% active; AID 1469;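 also: plate controls were bound peptide for no effect and peptide without receptor for full effect; nearly all actives have a fitted effect of over 50% in size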
Target sequence (P10828 whole entry, looked up): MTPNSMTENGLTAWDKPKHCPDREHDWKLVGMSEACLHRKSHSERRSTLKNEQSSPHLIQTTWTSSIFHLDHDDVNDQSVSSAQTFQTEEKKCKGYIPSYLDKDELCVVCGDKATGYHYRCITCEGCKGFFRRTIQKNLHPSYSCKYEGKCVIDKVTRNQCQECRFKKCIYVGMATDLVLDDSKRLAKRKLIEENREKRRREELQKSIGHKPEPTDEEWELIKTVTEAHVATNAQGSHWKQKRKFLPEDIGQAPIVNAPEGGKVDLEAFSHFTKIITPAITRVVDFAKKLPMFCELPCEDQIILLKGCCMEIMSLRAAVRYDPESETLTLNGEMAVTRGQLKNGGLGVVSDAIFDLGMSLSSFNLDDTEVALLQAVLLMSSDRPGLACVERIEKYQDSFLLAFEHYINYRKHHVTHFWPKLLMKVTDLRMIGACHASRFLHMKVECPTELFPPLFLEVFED
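Fluorescence polarization of 20 nM Texas Red SRC2 peptide with 0.6 uM human TRb ligand-binding domain, in Tris buffer with 1uM T3 and 5% DMSO. Incubated 5 hr ambient; normalized to unbound and bound controls.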
* hit, by the source's call; [ ] = dose if it differs, or a comment. Unless noted, calls follow the shape of the dose curve; as a rule, active = well fitted curve in the direction sought with a large enough effect; inconclusive = small, poorly fitted or top-dose-only effect, or another doubt; inactive = no such curve, though single readings can be large; an effect the other way counts as inactive or inconclusive. Unless noted, % is scaled to controls: 0 for no effect and ±100 for the full control effect; potency is read from the fitted curve at half-maximal effect.

Screening CCCCOC(=O)c1c(C)oc2ccc(NS(=O)(=O)c3ccc4c5c(cccc35)C(=O)N4)cc12 returned TR SRC2 fluor cs -4.9%, Tau fluor cs 15.8µM*[quencher], Tau FP inhib -1.9%, Tau ThT inhib inconclusive and TRb SRC2 PPI -4.6%.
`CCN(c1ccc(C)cc1)S(=O)(=O)c1nnc(NC(=O)C2CCCCC2)s1` gave TR SRC2 fluor cs 11.6%, Tau fluor cs -27.7%, Tau FP inhib -15.9%, Tau ThT inhib inconclusive and TRb SRC2 PPI -7.4%.
CC1=NOC2(C1)N(C)c1ccccc1C2(C)C (stereo unspecified) was read as TR SRC2 fluor cs 2.2%, Tau fluor cs 7.1%, Tau FP inhib -3.2%, Tau ThT inhib 9.2% and TRb SRC2 PPI -14.2%.
O=C1C=C(N(CCO)Cc2ccccc2)c2ccccc2C1=O was read as TR SRC2 fluor cs -3.6%, Tau fluor cs -27.5%, Tau FP inhib inconclusive, Tau ThT inhib 12.6µM* and TRb SRC2 PPI inconclusive.
For C=CCN1C(=CCO)[C@H]2C[C@H]3[C@@H]1CC[C@@]31c3ccccc3N3C=C4[C@@H]5N(/C=C/2[C@H]31)c1ccccc1[C@]51CC[C@H]2[C@H]1C[C@@H]4/C(=C/CO)N2CC=C the results were TR SRC2 fluor cs -1.8%[53 µM] and TRb SRC2 PPI 0.0%[53 µM].
Screening CCCc1ncc(C(O)c2ccccc2OC)n1C (stereo unspecified) returned TR SRC2 fluor cs -4.4%, Tau fluor cs 3.1%, Tau FP inhib 7.5%, Tau ThT inhib 4.9% and TRb SRC2 PPI -0.1%.
Cc1cccc(Cn2c(CNS(=O)(=O)c3ccc4c(c3)CCCC4)nc3cccnc32)c1 was read as TR SRC2 fluor cs -3.3%, Tau fluor cs -13.9%, Tau FP inhib 4.6%, Tau ThT inhib -11.3% and TRb SRC2 PPI -4.0%.
`Cc1noc(NS(=O)(=O)c2ccc(NC(=O)Nc3ccc(Cl)c(Cl)c3)cc2)c1C` gave TR SRC2 fluor cs -11.1%, Tau fluor cs 11.2µM*[quencher], Tau FP inhib inconclusive, Tau ThT inhib inconclusive and TRb SRC2 PPI -6.7%.
O=[N+]([O-])c1ccc(N2CCOCC2)cc1O was read as TR SRC2 fluor cs -4.1%, Tau fluor cs -14.5%, Tau FP inhib -2.4%, Tau ThT inhib inconclusive and TRb SRC2 PPI -10.8%.
`O=C1N/C(=N\N=C\c2ccco2)SC1Cc1ccccc1[N+](=O)[O-]` (stereo unspecified) gave TR SRC2 fluor cs 0.0%, Tau fluor cs inconclusive, Tau FP inhib inconclusive, Tau ThT inhib 7.08µM* and TRb SRC2 PPI 5.9%.
Screening COc1ccc(Cl)cc1NC(=O)c1nn(C)c2c1CS(=O)(=O)c1ccccc1-2 returned TR SRC2 fluor cs -19.5%, Tau fluor cs -0.6%, Tau FP inhib -14.9%, Tau ThT inhib 2.8% and TRb SRC2 PPI -0.2%.
For CCOc1ccc(-c2nnc(Nc3ccc(S(N)(=O)=O)cc3)c3ccccc23)cc1 the results were TR SRC2 fluor cs 1.8%, Tau fluor cs -6.3%, Tau FP inhib inconclusive, Tau ThT inhib -13.8% and TRb SRC2 PPI -1.3%.
CC(=O)OCC1OC(c2ccc3c(c2)OCO3)C=CC1OC(C)=O (stereo unspecified) was read as TR SRC2 fluor cs inconclusive, Tau fluor cs 2.3%[11.6 µM], Tau FP inhib -6.9%[11.6 µM], Tau ThT inhib 2.1%[11.5 µM] and TRb SRC2 PPI 1.1%[11.2 µM].
COc1cc(OC)cc(C(=O)Nc2ccc(S(=O)(=O)Nc3onc(C)c3C)cc2)c1 was read as TR SRC2 fluor cs -1.1%, Tau fluor cs -29.6%, Tau FP inhib -2.1%, Tau ThT inhib inconclusive and TRb SRC2 PPI 3.1%.
Screening Cn1c(O)c(C2=c3ccccc3=NC2=O)sc1=Nc1ccc(Cl)cc1 returned TR SRC2 fluor cs -4.7%, Tau fluor cs inconclusive, Tau FP inhib 14.9%, Tau ThT inhib 10µM* and TRb SRC2 PPI -0.3%.
`CCOC(=O)c1ccc(NC(=O)CSc2nnc(-c3ccncc3)n2-c2ccccc2)cc1` gave TR SRC2 fluor cs -1.4%, Tau fluor cs 2.0%, Tau FP inhib -7.2%, Tau ThT inhib 3.2% and TRb SRC2 PPI -10.7%.
Screening C/C(=N\NC(=O)c1ccccn1)c1ccc(C(=O)O)s1 returned TR SRC2 fluor cs -0.6%, Tau fluor cs -7.9%, Tau FP inhib -4.6%, Tau ThT inhib -4.2% and TRb SRC2 PPI -5.8%.
CC(=O)c1ccc(NS(=O)(=O)c2ccc3[nH]c4c(c3c2)CCCCCC4)cc1 was read as TR SRC2 fluor cs 0.9%, Tau fluor cs 10µM*[quencher], Tau FP inhib inconclusive, Tau ThT inhib 5.9% and TRb SRC2 PPI 0.9%.
`C/C(N)=C(/C#N)C(=O)COC(=O)c1cc(-c2ccc(Br)cc2)nc2ccccc12` gave TR SRC2 fluor cs 22.4µM*[quencher], Tau fluor cs -8.0%, Tau FP inhib 4.4%, Tau ThT inhib -7.1% and TRb SRC2 PPI -10.9%[53 µM].
CCOC(=O)CN=C1CC(C)(C)CC2=C1Sc1ncnc(N(C)C)c1N2 was read as TR SRC2 fluor cs 2.8%, Tau fluor cs inconclusive, Tau FP inhib -18.7%, Tau ThT inhib 15.8µM* and TRb SRC2 PPI -13.3%.
For C(=N\Nc1nc2ccccc2[nH]1)/c1ccccc1 the results were TR SRC2 fluor cs -3.9%, Tau fluor cs -11.4%, Tau FP inhib 8.1%, Tau ThT inhib inconclusive and TRb SRC2 PPI -7.5%.
Screening Cc1cccc(N2CCN(C(=O)Cn3ncc4c([nH]c5ccccc54)c3=O)CC2C)c1 (stereo unspecified) returned TR SRC2 fluor cs 4.8%, Tau fluor cs 3.5%, Tau FP inhib 7.8%, Tau ThT inhib 3.2% and TRb SRC2 PPI 2.5%.
NS(=O)(=O)c1ccc(Sc2nc3ccccc3s2)c([N+](=O)[O-])c1 was read as TR SRC2 fluor cs -5.1%, Tau fluor cs inconclusive, Tau FP inhib 3.6% and TRb SRC2 PPI 1.2%.
For COC(=O)C1=C(C)N=C2SCCC(=O)N2C1c1cc(Br)ccc1OC (stereo unspecified) the results were TR SRC2 fluor cs 2.8%, Tau fluor cs inconclusive, Tau FP inhib 3.1%, Tau ThT inhib 5.01µM* and TRb SRC2 PPI 6.0%.
For O=C(Nc1cccc(F)c1)c1ccc2c(c1)N(Cc1ccccc1)C(=O)c1ccccc1S2(=O)=O the results were TR SRC2 fluor cs -0.5%, Tau fluor cs inconclusive, Tau FP inhib 14.1µM*, Tau ThT inhib 5.2% and TRb SRC2 PPI 5.2%.
For N#C/C(=C\c1ccc(N2CCCC2)c([N+](=O)[O-])c1)c1nc2ccccc2[nH]1 the results were TR SRC2 fluor cs -1.7%, Tau fluor cs inconclusive, Tau FP inhib -4.8%, Tau ThT inhib 2µM* and TRb SRC2 PPI 0.6%.
O=c1c(C(c2ccc(Cl)cc2)c2c(O)nc3n(c2=O)CCS3)c(O)nc2n1CCS2 was read as TR SRC2 fluor cs -3.1%, Tau fluor cs 8.1%, Tau FP inhib inconclusive, Tau ThT inhib inconclusive and TRb SRC2 PPI -4.3%.
CC1CCCN(C(=S)Nc2ccc(F)cc2)C1 (stereo unspecified) was read as TR SRC2 fluor cs -1.1%, Tau fluor cs 7.3%, Tau FP inhib 2.6%, Tau ThT inhib 5.6% and TRb SRC2 PPI -7.5%.
O=C(c1ccccc1)N1CCN(c2ccc([N+](=O)[O-])c(NCc3cccnc3)c2)CC1 was read as TR SRC2 fluor cs 2.3%, Tau fluor cs -7.7%, Tau FP inhib 3.8%, Tau ThT inhib 15.8µM* and TRb SRC2 PPI 3.9%.

Screening results from PubChem.
